Consider 28 targets from the supplement of paper PMC10849652.

About 7,900 targets were measured; listed, in parts, are those with a hit and a random draw of the rest. About 0.6% of all pairs of compound and target were hits.

Sequence of UniProt A8MTT3 (A8MTT3 whole entry, looked up): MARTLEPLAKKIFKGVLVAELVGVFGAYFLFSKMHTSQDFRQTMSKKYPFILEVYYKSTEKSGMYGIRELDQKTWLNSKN
Sequence of UniProt Q53ET0 (Q53ET0 whole entry, looked up): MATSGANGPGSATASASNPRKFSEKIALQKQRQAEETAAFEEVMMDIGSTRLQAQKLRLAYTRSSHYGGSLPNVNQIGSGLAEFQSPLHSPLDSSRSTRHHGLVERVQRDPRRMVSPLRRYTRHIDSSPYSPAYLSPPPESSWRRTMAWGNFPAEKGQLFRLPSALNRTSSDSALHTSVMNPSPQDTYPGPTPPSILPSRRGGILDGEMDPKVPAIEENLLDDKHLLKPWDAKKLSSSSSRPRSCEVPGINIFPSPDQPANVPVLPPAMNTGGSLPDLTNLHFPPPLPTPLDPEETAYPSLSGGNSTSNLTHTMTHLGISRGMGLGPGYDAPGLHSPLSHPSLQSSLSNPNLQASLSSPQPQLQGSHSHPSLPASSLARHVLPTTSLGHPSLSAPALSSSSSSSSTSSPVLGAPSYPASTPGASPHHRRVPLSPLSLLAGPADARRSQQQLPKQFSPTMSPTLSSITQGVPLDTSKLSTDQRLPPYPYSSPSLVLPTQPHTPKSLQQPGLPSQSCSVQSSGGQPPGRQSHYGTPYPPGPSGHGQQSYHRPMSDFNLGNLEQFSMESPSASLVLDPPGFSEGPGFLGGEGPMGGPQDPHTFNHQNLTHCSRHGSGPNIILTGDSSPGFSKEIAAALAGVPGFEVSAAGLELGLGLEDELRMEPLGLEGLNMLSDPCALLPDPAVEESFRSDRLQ
Sequence of UniProt P33552 (P33552 whole entry, looked up): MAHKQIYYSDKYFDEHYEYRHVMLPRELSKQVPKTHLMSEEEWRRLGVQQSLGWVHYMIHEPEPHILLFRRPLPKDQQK
Sequence of UniProt Q9NPF2 (Q9NPF2 whole entry, looked up): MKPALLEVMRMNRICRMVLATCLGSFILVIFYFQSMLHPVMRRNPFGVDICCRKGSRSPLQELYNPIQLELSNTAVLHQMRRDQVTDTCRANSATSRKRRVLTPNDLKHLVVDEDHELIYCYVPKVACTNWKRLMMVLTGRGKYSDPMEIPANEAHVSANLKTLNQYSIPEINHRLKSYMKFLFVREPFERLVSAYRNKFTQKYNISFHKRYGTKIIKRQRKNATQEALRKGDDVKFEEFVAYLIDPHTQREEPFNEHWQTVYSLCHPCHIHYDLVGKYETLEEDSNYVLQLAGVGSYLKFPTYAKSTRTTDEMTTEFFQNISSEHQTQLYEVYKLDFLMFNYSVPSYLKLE
Sequence of UniProt Q6ZTR5 (Q6ZTR5 whole entry, looked up): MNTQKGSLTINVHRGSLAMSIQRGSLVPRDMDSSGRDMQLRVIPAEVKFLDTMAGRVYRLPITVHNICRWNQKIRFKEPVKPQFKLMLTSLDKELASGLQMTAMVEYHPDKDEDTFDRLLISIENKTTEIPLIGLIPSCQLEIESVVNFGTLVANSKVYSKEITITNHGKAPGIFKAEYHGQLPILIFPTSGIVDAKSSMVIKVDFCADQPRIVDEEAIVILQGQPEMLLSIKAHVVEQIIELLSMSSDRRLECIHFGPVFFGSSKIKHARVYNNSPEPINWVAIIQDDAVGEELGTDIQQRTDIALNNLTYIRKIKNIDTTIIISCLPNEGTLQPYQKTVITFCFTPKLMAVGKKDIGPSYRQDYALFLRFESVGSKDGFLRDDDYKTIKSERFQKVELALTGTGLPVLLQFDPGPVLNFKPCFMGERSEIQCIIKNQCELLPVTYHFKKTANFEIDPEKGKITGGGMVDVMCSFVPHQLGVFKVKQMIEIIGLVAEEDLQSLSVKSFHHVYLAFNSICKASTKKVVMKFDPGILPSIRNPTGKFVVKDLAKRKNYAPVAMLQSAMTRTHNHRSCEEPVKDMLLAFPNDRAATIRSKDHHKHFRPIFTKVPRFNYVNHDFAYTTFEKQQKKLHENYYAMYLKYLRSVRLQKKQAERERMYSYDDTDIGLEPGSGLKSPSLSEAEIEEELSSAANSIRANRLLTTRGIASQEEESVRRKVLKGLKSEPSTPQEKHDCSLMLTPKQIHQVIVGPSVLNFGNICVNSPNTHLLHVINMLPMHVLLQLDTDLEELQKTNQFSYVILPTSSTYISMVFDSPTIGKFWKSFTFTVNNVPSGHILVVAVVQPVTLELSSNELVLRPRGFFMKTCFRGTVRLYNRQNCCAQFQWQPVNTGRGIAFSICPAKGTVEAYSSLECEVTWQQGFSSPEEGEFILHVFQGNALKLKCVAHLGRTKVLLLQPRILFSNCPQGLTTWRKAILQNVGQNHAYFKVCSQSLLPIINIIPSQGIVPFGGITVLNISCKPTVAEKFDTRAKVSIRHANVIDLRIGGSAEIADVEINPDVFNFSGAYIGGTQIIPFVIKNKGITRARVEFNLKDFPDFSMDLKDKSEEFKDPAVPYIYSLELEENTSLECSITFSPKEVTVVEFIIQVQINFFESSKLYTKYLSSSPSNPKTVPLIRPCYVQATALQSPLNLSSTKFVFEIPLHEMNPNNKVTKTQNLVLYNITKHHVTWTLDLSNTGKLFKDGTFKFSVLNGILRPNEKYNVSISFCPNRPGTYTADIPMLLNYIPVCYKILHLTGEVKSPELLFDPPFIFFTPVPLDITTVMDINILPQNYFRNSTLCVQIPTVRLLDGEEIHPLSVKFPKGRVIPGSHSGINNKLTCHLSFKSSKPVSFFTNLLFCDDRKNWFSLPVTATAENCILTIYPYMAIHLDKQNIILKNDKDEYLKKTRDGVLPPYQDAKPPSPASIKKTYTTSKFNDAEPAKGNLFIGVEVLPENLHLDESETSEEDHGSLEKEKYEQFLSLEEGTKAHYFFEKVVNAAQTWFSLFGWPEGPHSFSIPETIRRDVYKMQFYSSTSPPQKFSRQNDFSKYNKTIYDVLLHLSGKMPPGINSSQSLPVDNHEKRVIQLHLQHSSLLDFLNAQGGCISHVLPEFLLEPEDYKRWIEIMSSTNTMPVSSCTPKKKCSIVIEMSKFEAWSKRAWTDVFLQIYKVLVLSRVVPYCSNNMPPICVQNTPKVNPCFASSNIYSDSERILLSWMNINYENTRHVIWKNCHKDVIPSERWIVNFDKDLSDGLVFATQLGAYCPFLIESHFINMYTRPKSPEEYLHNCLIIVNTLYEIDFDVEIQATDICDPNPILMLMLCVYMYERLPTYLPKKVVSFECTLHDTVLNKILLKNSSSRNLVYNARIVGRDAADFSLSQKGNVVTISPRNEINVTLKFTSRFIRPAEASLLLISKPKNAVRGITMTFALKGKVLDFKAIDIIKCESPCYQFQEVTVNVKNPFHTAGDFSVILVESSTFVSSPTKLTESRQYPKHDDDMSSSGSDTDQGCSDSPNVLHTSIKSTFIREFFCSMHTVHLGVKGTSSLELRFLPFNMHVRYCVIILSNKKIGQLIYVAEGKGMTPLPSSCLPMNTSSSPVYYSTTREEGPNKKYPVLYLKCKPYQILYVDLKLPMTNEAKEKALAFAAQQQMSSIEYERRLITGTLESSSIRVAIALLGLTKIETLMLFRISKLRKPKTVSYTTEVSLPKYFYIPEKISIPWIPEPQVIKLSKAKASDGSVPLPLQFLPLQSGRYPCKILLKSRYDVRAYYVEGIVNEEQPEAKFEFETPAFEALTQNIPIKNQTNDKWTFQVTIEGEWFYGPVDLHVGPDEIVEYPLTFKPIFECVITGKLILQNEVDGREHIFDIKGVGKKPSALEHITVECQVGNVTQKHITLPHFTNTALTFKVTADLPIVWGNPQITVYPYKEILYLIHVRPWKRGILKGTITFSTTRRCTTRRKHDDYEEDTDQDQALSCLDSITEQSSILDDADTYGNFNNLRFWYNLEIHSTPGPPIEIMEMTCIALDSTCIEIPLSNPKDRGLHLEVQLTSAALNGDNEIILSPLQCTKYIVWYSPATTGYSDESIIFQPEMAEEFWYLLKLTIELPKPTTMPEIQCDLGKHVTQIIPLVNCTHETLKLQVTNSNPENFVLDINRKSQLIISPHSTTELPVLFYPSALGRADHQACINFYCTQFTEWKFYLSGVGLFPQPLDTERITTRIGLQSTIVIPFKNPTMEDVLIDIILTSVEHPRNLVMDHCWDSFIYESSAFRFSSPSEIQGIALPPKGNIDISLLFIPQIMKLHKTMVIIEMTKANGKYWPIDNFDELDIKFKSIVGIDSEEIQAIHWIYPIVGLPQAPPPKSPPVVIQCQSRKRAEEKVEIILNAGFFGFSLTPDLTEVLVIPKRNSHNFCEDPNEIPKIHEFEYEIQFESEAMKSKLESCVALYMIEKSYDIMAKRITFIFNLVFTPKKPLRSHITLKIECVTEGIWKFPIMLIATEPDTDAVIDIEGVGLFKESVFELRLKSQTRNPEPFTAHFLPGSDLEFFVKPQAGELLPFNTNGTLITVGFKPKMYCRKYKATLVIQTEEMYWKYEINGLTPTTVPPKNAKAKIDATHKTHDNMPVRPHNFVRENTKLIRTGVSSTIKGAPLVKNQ
Sequence of UniProt O95628 (O95628 whole entry, looked up): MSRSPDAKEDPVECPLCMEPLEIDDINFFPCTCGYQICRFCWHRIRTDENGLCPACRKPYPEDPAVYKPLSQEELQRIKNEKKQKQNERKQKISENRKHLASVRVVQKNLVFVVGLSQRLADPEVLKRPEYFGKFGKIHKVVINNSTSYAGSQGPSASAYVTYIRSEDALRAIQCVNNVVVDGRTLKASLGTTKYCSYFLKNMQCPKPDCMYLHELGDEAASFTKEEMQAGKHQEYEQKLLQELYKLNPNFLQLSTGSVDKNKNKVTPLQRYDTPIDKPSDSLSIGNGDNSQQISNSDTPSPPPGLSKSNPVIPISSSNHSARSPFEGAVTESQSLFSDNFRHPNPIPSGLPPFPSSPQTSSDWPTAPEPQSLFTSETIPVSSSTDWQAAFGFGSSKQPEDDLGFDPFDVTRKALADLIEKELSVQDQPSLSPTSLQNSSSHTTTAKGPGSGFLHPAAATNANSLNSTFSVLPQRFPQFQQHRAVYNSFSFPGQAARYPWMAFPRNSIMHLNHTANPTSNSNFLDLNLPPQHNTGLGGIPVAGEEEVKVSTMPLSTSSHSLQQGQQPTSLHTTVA

Compound in the first test: CNCc1ccc(-c2[nH]c3cc(F)cc4c3c2CCNC4=O)cc1 [rucaparib]
The experiment in a line: log2 fold change, soluble protein after heating vs DMSO (PISA); higher = thermal stabilisation; K562 cells, 10 uM, 30 min; active = over 0.2 and 3.5 SD of the protein, either way, in both replicates (recomputed). The method in brief: (§1)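 K562 cells at 2×10^6 cells/mL were treated for 30 min with 10 μM compound, and aliquots were heated for 3 min over 48°C-58°C before pooling. Extraction used PBS with 0.5% NP-40 at 4°C, and soluble protein was the supernatant after 21,000xg for 90 min, measured by TMTpro 16plex LC-MS/MS with channel sums equalised. Thermal stability values, relative to control samples and from duplicates, are log2 fold changes.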
Turning to CFAP58 (UniProt Q5T655), the log2 fold change is -1.21 (active).

Consider CLN3 (UniProt Q13286), for which the log2 fold change was 0.082 (inactive).

In the case of CNOT4 isoform 9 (UniProt O95628), the log2 fold change was -0.057 (inactive).

With CEBPZOS (UniProt A8MTT3), the log2 fold change is 0.159 (inactive).

Regarding CRTC2 (UniProt Q53ET0), the log2 fold change is 0.053 (inactive).

For the target CDCA2 (UniProt Q69YH5), the log2 fold change was 0.011 (inactive).

In the case of CCDC82 (UniProt Q8N4S0), the log2 fold change is -0.069 (inactive).

As to CCND3 (UniProt P30281), the log2 fold change was 0.113 (inactive).

On to CS (UniProt F8VU34), for which the log2 fold change was 0.268 (inactive).

As to CDC25B isoform 4 (UniProt P30305), the log2 fold change is 0.054 (inactive).

With CNN1 (UniProt P51911), the log2 fold change is 0.102 (inactive).

As for COMMD1 (UniProt Q8N668), the log2 fold change was 0.15 (inactive).

CKS2 (UniProt P33552): the log2 fold change is 0.025 (inactive).

On to COPS3 isoform 2 (UniProt Q9UNS2), for which the log2 fold change is -0.055 (inactive).

In the case of CDK2AP2 (UniProt O75956), the log2 fold change is 0.134 (inactive).

Turning to CCDC57 (UniProt Q2TAC2), the log2 fold change was -0.15 (inactive).

Turning to CFAP47 (UniProt Q6ZTR5), the log2 fold change is -0.062 (inactive).

Turning to CHST11 (UniProt Q9NPF2), the log2 fold change was 0.083 (inactive).

On to CASP7 isoform 3 (UniProt P55210), for which the log2 fold change was -0.013 (inactive).

Turning to CLINT1 (UniProt Q14677), the log2 fold change is 0.128 (inactive).

For CLASP2 (UniProt O75122), the log2 fold change was 0 (inactive).

Regarding C1D (UniProt Q13901), the log2 fold change is -0.005 (inactive).

On to CLCN5 isoform 2 (UniProt P51795), for which the log2 fold change is 0.097 (inactive).

Compound in a further test: CNc1nc(-c2ccc3c(N)n[nH]c3c2)cc(N2C[C@@H](C(=O)NC3CCCCC3)CC[C@H]2C)n1
The test is described as above. The method in brief:
as §1
CLN3 (UniProt Q13286): the log2 fold change is -0.097 (inactive).

Take CNOT4 isoform 9 (UniProt O95628): the log2 fold change was -0.021 (inactive).

As to CEBPZOS (UniProt A8MTT3), the log2 fold change is -0.032 (inactive).

Regarding CCDC82 (UniProt Q8N4S0), the log2 fold change was -0.139 (inactive).

For the target CCND3 (UniProt P30281), the log2 fold change was -0.067 (inactive).

For the target CKS2 (UniProt P33552), the log2 fold change is -0.101 (inactive).

With CFAP47 (UniProt Q6ZTR5), the log2 fold change was -0.142 (inactive).

Take CA1 (UniProt E5RIF9): the log2 fold change was 0.093 (inactive).

Turning to CASP7 isoform 3 (UniProt P55210), the log2 fold change was 0.254 (inactive).

CLINT1 (UniProt Q14677): the log2 fold change was -0.062 (inactive).

With CLCN5 isoform 2 (UniProt P51795), the log2 fold change is -0.116 (inactive).

With CASK (UniProt O14936), the log2 fold change is -0.009 (inactive).

Compound in another test: COC(=O)N[C@@H](C)CNc1nccc(-c2cn(C(C)C)nc2-c2cc(Cl)cc(NS(C)(=O)=O)c2F)n1 [encorafenib]
The description is as above. The method in brief: as §1
CFAP58 (UniProt Q5T655): the log2 fold change was 0.265 (inactive).

Turning to CLN3 (UniProt Q13286), the log2 fold change was -0.053 (inactive).

On to CNOT4 isoform 9 (UniProt O95628), for which the log2 fold change is -0.05 (inactive).

Turning to CEBPZOS (UniProt A8MTT3), the log2 fold change was -0.038 (inactive).

Consider CRTC2 (UniProt Q53ET0), for which the log2 fold change is -0.026 (inactive).

CDCA2 (UniProt Q69YH5): the log2 fold change was 0.318 (inactive).

CCDC82 (UniProt Q8N4S0): the log2 fold change was 0.021 (inactive).

As to CCND3 (UniProt P30281), the log2 fold change was -0.11 (inactive).

In the case of CS (UniProt F8VU34), the log2 fold change is 0.158 (inactive).

As to CDC25B isoform 4 (UniProt P30305), the log2 fold change was -0.059 (inactive).

In the case of CNN1 (UniProt P51911), the log2 fold change is -0.046 (inactive).

As for COMMD1 (UniProt Q8N668), the log2 fold change is -0.028 (inactive).

For CKS2 (UniProt P33552), the log2 fold change was 0.078 (inactive).

On to COPS3 isoform 2 (UniProt Q9UNS2), for which the log2 fold change was -0.041 (inactive).

For CDK2AP2 (UniProt O75956), the log2 fold change is -0.038 (inactive).

On to CCDC57 (UniProt Q2TAC2), for which the log2 fold change was 0.041 (inactive).

For the target CFAP47 (UniProt Q6ZTR5), the log2 fold change was -0.173 (inactive).

As to CHST11 (UniProt Q9NPF2), the log2 fold change was 0.177 (inactive).

For CASP7 isoform 3 (UniProt P55210), the log2 fold change was 0.014 (inactive).

For CLINT1 (UniProt Q14677), the log2 fold change is -0.045 (inactive).

In the case of CLASP2 (UniProt O75122), the log2 fold change was 0.098 (inactive).

Consider C1D (UniProt Q13901), for which the log2 fold change was 0.009 (inactive).

CLCN5 isoform 2 (UniProt P51795): the log2 fold change was 0.075 (inactive).

Compound in a further test: COC(=O)[C@H](CCSC)NC(=O)C1=C(C=C(C=C1)NC[C@H](CS)N)C2=CC=CC=C2
The description is as above. The method in brief:
as §1
Take CLN3 (UniProt Q13286): the log2 fold change was 0.149 (inactive).

Regarding CRTC3 (UniProt Q6UUV7), the log2 fold change is -0.06 (inactive).

In the case of CNOT4 isoform 9 (UniProt O95628), the log2 fold change is 0.038 (inactive).

With CEBPZOS (UniProt A8MTT3), the log2 fold change was -0.02 (inactive).

As for CRTC2 (UniProt Q53ET0), the log2 fold change was -0.103 (inactive).

On to CDCA2 (UniProt Q69YH5), for which the log2 fold change is -0.03 (inactive).

As to CCDC82 (UniProt Q8N4S0), the log2 fold change was -0.037 (inactive).

As for CCND3 (UniProt P30281), the log2 fold change is 0 (inactive).

In the case of CDC25B isoform 4 (UniProt P30305), the log2 fold change is 0.087 (inactive).

For the target CNN1 (UniProt P51911), the log2 fold change was 0.043 (inactive).

Regarding COMMD1 (UniProt Q8N668), the log2 fold change is 0.092 (inactive).

With COPS3 isoform 2 (UniProt Q9UNS2), the log2 fold change is 0.059 (inactive).

Turning to CCDC57 (UniProt Q2TAC2), the log2 fold change was 0.007 (inactive).

Consider CFAP47 (UniProt Q6ZTR5), for which the log2 fold change is 0.084 (inactive).

CHST11 (UniProt Q9NPF2): the log2 fold change is -0.048 (inactive).

On to CA1 (UniProt E5RIF9), for which the log2 fold change was -0.129 (inactive).

In the case of CLINT1 (UniProt Q14677), the log2 fold change was 0.036 (inactive).

As to CLPTM1L (UniProt G5E9Z2), the log2 fold change is -0.029 (inactive).

Turning to C1D (UniProt Q13901), the log2 fold change was 0.091 (inactive).

As for CLCN5 isoform 2 (UniProt P51795), the log2 fold change was -0.025 (inactive).

CREB3L2 (UniProt Q70SY1): the log2 fold change is -0.172 (inactive).
